Test results: PubChem BioAssay (Tox21)
Records with an inconclusive call do not appear. Where a call stands in place of a potency, no number is given. A number with no mark means an inactive call. The source made the active and inactive calls. Calls come from the whole dose curve; as a rule, active = well fitted cell-killing curve with a large enough effect in the repeat runs; inconclusive = weak or mixed curves, or effect the other way; inactive = flat fitted curve, though single readings scatter.

Assay: qHTS assay to identify small molecule antagonists of the estrogen receptor alpha (ER-alpha) signaling pathway using the BG1 cell line in the presence of 0.1 nM 17-beta-estradiol - cell viability counter screen (AID 1259241); note: nearly all actives have a fitted effect of over 40% in size
Conditions: VM7Luc4E2 (BG1) viability, CellTiter-Fluor protease, 22 h, 0.1 nM estradiol agonist added; series mostly up to 92.4 µM
Excerpt: National Center for Advancing Translational Sciences [NCATS]
NIH Chemical Genomics Center [NCGC]
U.S. Environmental Protection Agency [EPA]
National Institutes of Environmental Health Sciences [NIEHS]
National Toxicology Program [NTP]
U.S. Food and Drug Administration [FDA]
Estrogen receptor (ER), a member of the nuclear hormone receptor plays an important role in development, metabolic homeostasis and reproduction. Two subtypes of ER, ER-alpha and ER-beta, have similar expression patterns with some uniqueness in both types. Endocrine disrupting chemicals (EDCs) and their interactions with steroid hormone receptors like ER causes disruption of normal endocrine function. Therefore, it is important to understand the effect of environmental chemicals in ER signaling pathway. For identifying ER antagonists, VM7Luc4E2 cell line was used to screen against Tox21 compound libraries.
VM7Luc4E2 cell line (provided by Denison MS, University of California) endogenously express full-length ER-alpha and is stably transfected with a plasmid containing four estrogen responsive elements (ERE) upstream of a luciferase reporter gene. The current screening for identification of ER-alpha inhibitors against Tox21 compound libraries used lower concentration (0.1 nM) of 17beta-Estradiol as a stimulator. The cytotoxicity of the Tox21 compound libraries against VM7Luc4E2 cell line was tested by measuring live-cell protease activity using CellTiter-Fluor assay in the same wells.
Tox21 Assay Protocol Summary:
VM7Luc4E2 cells were cultured in phenol red free assay medium containing 10% charcoal stripped FBS for 5 days prior to the assay. The cells were dispensed at 4,000 cells/well in 4 uL of assay medium into white wall/solid-bottom 1536-well plates (Corning Life Sciences, Corning, NY) using a Multidrop Combi (ThermoFisher Scientific, Waltham, MA) dispenser. After the assay plates were incubated at 37C and 5% CO2 for 24 hr, 23 nL of compounds dissolved in DMSO, positive controls or DMSO only was transferred to the assay plates by a Pintool station (Kalypsys, San Diego, CA). The transfer of compounds was followed by the addition of 1 uL of 0.1 nM (final concentration) agonist (17beta-Estradiol)/assay medium using a Flying Reagent Dispenser (FRD, Aurora Discovery, San Diego, CA). The plates were incubated at 37C and 5% CO2 for 22 hr. For cytotoxicity assay, 1 uL of CellTiter-Fluor reagent (Promega Corporation, Madison, WI) was added to each well using the FRD and after 30 min incubation at 37C and 5% CO2, The fluorescence intensity was measured using ViewLux plate reader (PerkinElmer, Shelton, CT).
Potency is the fitted concentration of half-maximal effect.

Compound	Potency	activity change, negative = cytotoxicity
O[Si](c1ccccc1)(c1ccccc1)c1ccccc1	inactive	–
C1CCSC1	inactive	–
CCCCCCCCCCCCCCCCCCNC(=O)OC1CCN(C(=O)OC[C@H](COC(=O)N(Cc2cccc[n+]2CC)C(=O)c2ccccc2OC)OC)CC1	inactive	–
c1ccc(-c2ccc(C(c3ccccc3)n3ccnc3)cc2)cc1 (stereo not given)	inactive	–
CCCCCCCCc1ccc(Nc2ccc(CCCCCCCC)cc2)cc1	inactive	–
NC(=O)C1CO1 (stereo not given)	inactive	–
CC(C)(C)C1=CC(=O)C(C(C)(C)C)=CC1=O	inactive	–
CCOc1nc(F)cc2nc(S(=O)(=O)Nc3c(Cl)cccc3C(=O)OC)nn12	inactive	–
C/C(=C\c1ccc(C(=O)O)cc1)c1ccc2c(c1)C(C)(C)CCC2(C)C	inactive	–
CCc1c(C)cc(N)c(CC)c1N	inactive	–
CCc1cccc(CC)c1	inactive	–
Nc1cc([N+](=O)[O-])ccc1Cl	inactive	–
CC1(C)[C@H](C(=O)OCc2cccc(Oc3ccccc3)c2)[C@@H]1C=C(Cl)Cl	inactive	–
C=CC(C)(C)O	inactive	–
[Cl][Eu]([Cl])[Cl]	inactive	–
COc1ccc(OC)c(N=Nc2c(O)ccc3ccccc23)c1	9.69 µM (active)	–
O=C(c1ccccc1)c1ccc(Cl)cc1	inactive	–
CC(O)(c1ccc(Cl)cc1)c1ccc(Cl)cc1	inactive	–
CN[C@H]1CC[C@@H](c2ccc(Cl)c(Cl)c2)c2ccc(S(N)(=O)=O)cc21	inactive	–
CCCCCCCCCC[N+](C)(CCCCCCCCCC)CCC[Si](OC)(OC)OC	inactive	–

Compound	Potency	activity change, negative = cytotoxicity
Cc1cc(C)c(O)c(C(C)(C)C)c1	inactive	–
C=Cc1ccncc1	inactive	–
CCNc1nc(NC(C)(C)C)nc(OC)n1	inactive	–
Cc1ccc2n[nH]nc2c1	inactive	–
NC(=O)c1ccccc1Cl	inactive	–
CCCCC/C=C\C=C\C(=O)OCC	inactive	–
Nc1ccc2c(S(=O)(=O)O)cccc2c1S(=O)(=O)O	inactive	–
C=CC(=O)OCC(Br)CBr (stereo not given)	inactive	–
Brc1cc(Br)cc(Br)c1	inactive	–
CC(C)=NNC(N)=S	inactive	–
COc1cc(OC)nc(NC(=O)NS(=O)(=O)Nc2ccccc2C(=O)N(C)C)n1	inactive	–
Oc1cccc2c(O)cccc12	68.6 µM (active)	–
O=C(Nc1ccc([N+](=O)[O-])cc1)Nc1ccc([N+](=O)[O-])cc1 (tested in a mixture with another compound)	inactive	–
COc1cc2ncnc(Nc3cccc(Cl)c3)c2cc1OC	–	-7.05% [at 19 µM]
O=C(CCN1CCC(c2ccccc2)C1)c1ccc2c(c1)OCCO2 (stereo not given)	inactive	–
CCC(C)(C)c1ccc(CC(C)CN2C[C@@H](C)O[C@@H](C)C2)cc1 (stereo not given in full)	inactive	–
O=C(Cl)c1ccc(Cl)cc1Cl	inactive	–
CCOC(=O)[C@H](O)[C@@H](O)C(=O)OCC	inactive	–
CCOc1ccc([N+](=O)[O-])cc1	inactive	–
C=C(C)CCO	inactive	–
